Source: PubChem BioAssay (The Scripps Research Institute Molecular Screening Center)
GPR151 ag = activates the human receptor GPR151 | Q8TDV0 | PathHunter beta-arrestin GPR151 cells, luminescence | activation, % at 11.2 µM | 650,000 tested, 1% active; in the data active = activation above about 4.9%;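 also: 0% = median of compound wells and 100% = cells with positive control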
Target sequence (Q8TDV0 whole entry, looked up): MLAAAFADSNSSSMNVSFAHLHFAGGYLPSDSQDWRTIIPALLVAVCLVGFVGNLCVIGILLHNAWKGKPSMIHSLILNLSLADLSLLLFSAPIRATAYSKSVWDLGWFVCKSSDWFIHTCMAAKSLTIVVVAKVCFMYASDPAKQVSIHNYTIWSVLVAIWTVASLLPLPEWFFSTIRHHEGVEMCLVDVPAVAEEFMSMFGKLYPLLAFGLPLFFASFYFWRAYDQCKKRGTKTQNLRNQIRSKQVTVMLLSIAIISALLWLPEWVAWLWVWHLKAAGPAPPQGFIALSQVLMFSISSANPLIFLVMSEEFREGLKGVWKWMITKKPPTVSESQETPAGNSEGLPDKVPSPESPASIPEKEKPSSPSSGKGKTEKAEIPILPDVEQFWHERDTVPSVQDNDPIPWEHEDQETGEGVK
TEAD-YAP inh = TEAD-YAP interaction inhibition; inhibition, % at 9.12 µM; 640,000 tested, 1.4% active; HEK-TIYL cells, TEAD-Gal4/YAP UAS-luciferase luminescence; in the data active = inhibition above about 32%;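 also: 0% = median of test compound wells and 100% = reference inhibitor wells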
MITF inh = inhibitors of human MITF. AlphaScreen MITF homodimerization, bead proximity signal. inhibition, % at 2.6 µM. AID 1259374. O75030. 650,000 tested, 0.91% active; in the data active = inhibition above about 50%;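 also: 0% = vehicle wells with protein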
FBW7 activator = human FBW7 E3 ligase activation, primary screen. AID 1259310. AlphaScreen FBW7–phospho-cyclin E peptide binding, activator screen. normalized activity (activation), % at 26.1 µM. 650,000 tested, 0.13% active; in the data active = normalized activity above about 1.9%;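 also: purified mutant Fbw7 with reduced substrate affinity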
MITF inh conf = human MITF inhibition, confirmation | shares compounds with MITF inh | 4,700 tested, 16% active | AlphaScreen MITF homodimerization, biotin/His-MITF beads | AID 1259372 | inhibition, % at 2.6 µM;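 active = inhibition above a cutoff derived from the DMSO control wells, cut at about 28% in these data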;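 also: 0% = MITF dimer wells with DMSO only; inhibitors lower the bead chemiluminescence by keeping MITF from dimerizing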
AlphaScreen DR = AlphaScreen optical interference, dose response counter-screen; AlphaScreen optical interference counterscreen, cell-free; IC50, µM; 480 tested, 6% active; shares compounds with MITF inh; AID 1259373; call rule not given here
AlphaScreen intf2 = counter-screen: compounds optically interfering with AlphaScreen; LysRS AlphaScreen counterscreen, signal interference, triplicate; AID 1259376; shares compounds with MITF inh; inhibition, % at 2.6 µM; 4,700 tested, 7.6% active;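 active = inhibition above a cutoff derived from the DMSO control wells, cut at about 30% in these data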
Starred values were filed as active, the others as inactive; . = no result given. Sampled rows, rich in hits. Any-hit rate of the full collection: about 3.4%.

SMILES | GPR151 ag | TEAD-YAP inh | MITF inh | FBW7 activator | MITF inh conf | AlphaScreen intf2 | others
O=C(c1ccc(S(=O)(=O)c2ccc(Br)cc2)c([N+](=O)[O-])c1)N1CCN(c2ccc(F)cc2)CC1 | 1 | 11 | -12 | 0 | . | .
CN(C)c1ccc(NC(=S)Nc2ccccn2)cc1 | 4 | -48 | 71* | 0 | 9 | 27
c1ccc(CN2CCN(C3CCCCCC3)CC2)cc1 | -1 | 2 | 70* | 0 | 7 | 17
CCC(C)c1ccccc1OCCN1CCOCC1 (stereo unspecified) | 1 | 9 | 84* | 0 | 17 | 1
c1cncc(CN2CCN(Cc3ccco3)CC2)c1 | 1 | 2 | 75* | 0 | 9 | -1
COc1ccc(CCNC(=O)c2cc([N+](=O)[O-])cc([N+](=O)[O-])c2)cc1 | 0 | 9 | 8 | 0 | . | .
CC1(C)C2CC=C(COCC(O)CNCc3cccnc3)C1C2 (stereo unspecified) | 3 | 2 | 62* | 0 | 9 | 13
COc1cc(CN2CCN(C3CCCCCC3)CC2)cc(OC)c1O | 0 | -8 | 58* | 1 | 6 | 14
O=C(CC(=O)c1c[nH]c2ccccc12)c1ccccc1 | 2 | -10 | 16 | 0 | . | .
Cc1ccc(NC(=O)CN2CCC(C(=O)NCc3cccs3)CC2)cc1 | 0 | 1 | 114* | 0 | -4 | -4
Cc1ccc(COc2ccc(/C=C3\SC(=O)NC3=O)cc2)cc1 | 0 | 4 | 4 | 1 | . | .
CCOC(=O)/C(C#N)=C(\O)c1ccc(NC(=O)c2cccs2)cc1 | -3 | -6 | -7 | 0 | . | .
O=C1COc2cc(-c3c(NCc4ccc(F)cc4)c(=O)c3=O)ccc2N1 | -1 | -6 | -3 | 0 | . | .
COc1ccc(OCC(O)CNCCCN(C)C)c(C(C)(C)C)c1 (stereo unspecified) | 1 | 1 | 68* | 0 | 6 | 11
O=S(=O)(c1ccccc1)N1CCN(CC2CC=CCC2)CC1 (stereo unspecified) | 0 | 2 | 52* | 0 | -1 | 1
CC(=O)c1cccc(NC(=O)c2ccc(C)cc2)c1 | -1 | -35 | 2 | 0 | . | .
Cc1cc(C)cc(-n2c(SCC(=O)Nc3nccs3)nnc2-c2cccnc2)c1 | 1 | -13 | 58* | 0 | 2 | 15
CC1CCc2c(sc(NC(=O)CN3C(=O)c4ccccc4S3(=O)=O)c2C(N)=O)C1 (stereo unspecified) | 3 | 22 | 0 | 0 | . | .
O=S(=O)(NCC1CCCN(Cc2ccccn2)C1)c1cccc2cccnc12 (stereo unspecified) | -2 | -1 | 3 | 0 | . | .
CCN1CCN(S(=O)(=O)c2c(C)c(C)cc(C)c2C)CC1 | 0 | 1 | -1 | 0 | . | .
O=C(C1CC12CCN(Cc1nccs1)CC2)N1CC=C(c2ccccc2)CC1 (stereo unspecified) | 0 | 3 | 9 | 0 | . | .
CCCCn1c(=O)c2c(nc3n(CC)c(C)cn23)n(C)c1=O | -1 | 10 | 15 | 0 | . | .
COC(=O)c1cc(C(=O)OC)cc(-n2c(C)cc(C(=O)CCl)c2C)c1 | 0 | -10 | -8 | 0 | . | .
COc1ccccc1CN1CCN(Cc2ccccn2)CC1 | 1 | -1 | 65* | 0 | 1 | 16
CC(=O)c1ccccc1OCCCCN1CCN(C)CC1 | 2 | 2 | 82* | 0 | -5 | -7
SMILES | GPR151 ag | TEAD-YAP inh | MITF inh | FBW7 activator | MITF inh conf | AlphaScreen intf2 | others
OC(CNNc1c(F)c(F)cc(F)c1F)COc1ccccc1 (stereo unspecified) | -2 | -7 | 58* | 0 | -1 | 2
CCc1nc2c(sc3cccc(F)c32)c(=O)n1CC(=O)NCc1ccc(Cl)cc1 | -1 | -4 | 55* | 0 | -5 | -5
Cc1ccc(S(=O)(=O)Cn2nnnc2CN2CCOCC2)cc1 | -1 | -6 | 64* | 0 | 10 | 10
CCCCOCC(O)Cn1cnc2ccccc21 (stereo unspecified) | -1 | -3 | 55* | 0 | 21 | 18
CC(C)NC(=O)C1CCN(Cc2ccc(C(F)(F)F)cc2)CC1 | -1 | 1 | 52* | 1 | -5 | -5
COc1cc(/C=C2/NC(=O)N(Cc3ccccc3F)C2=O)cc(Cl)c1OC | 1 | -3 | 8 | 0 | . | .
CC1CN(Cc2ccc(Cl)cc2)CC(C)O1 (stereo unspecified) | 1 | 0 | 37 | 0 | . | .
O=C(NC(=S)c1ccccc1)Nc1ccc(F)cc1 | 0 | -47 | 17 | 0 | . | .
COc1ccc(-c2c(F)ccc3cnc(Nc4ccc(-n5cnc(N6CCOCC6)n5)cc4)nc23)cc1F | 0 | -10 | 56* | 0 | 21 | 26
Cc1ccn2cc(-c3cccc(NC(=O)c4ccccc4)c3)nc2c1 | -2 | -52 | 6 | 0 | . | .
COc1ccc(CN2CCN(Cc3ccccc3Cl)CC2)c(OC)c1 | 1 | 0 | 80* | 0 | 5 | 18
COCCn1nnnc1C(c1ccc(Cl)cc1)N1CCSCC1 (stereo unspecified) | 0 | -9 | 66* | 0 | 10 | 12
O=C(N/N=C/c1ccc(C(F)(F)F)cc1)c1ccc(O)cc1O | -2 | -14 | 69* | 0 | 7 | 25
CCOc1ccccc1CN1CCC(N2CCC(C)CC2)CC1 | -1 | 0 | 70* | 0 | 16 | 17
Cc1ccc(/C=N/NC(=O)COc2ccc(Cl)cc2[N+](=O)[O-])s1 | 2 | 6 | 16 | 0 | . | .
C=CCc1cc(OC)ccc1OCCCCN1CCN(C)CC1 | -1 | -3 | 76* | 0 | -13 | 0
C1=CCC(CN2CCN(C3CCCCC3)CC2)CC1 (stereo unspecified) | 0 | -1 | 51* | 0 | 12 | 16
COc1cccc(CNc2nc3ccc(Cl)cc3n3nnnc23)c1 | 2 | -2 | 0 | 0 | . | .
CC1CN(C(=O)N2CCC(C(=O)O)CC2)c2ccccc2S1 (stereo unspecified) | -1 | -13 | 1 | 0 | . | .
CCOc1ccc(CN2CCN(Cc3cccc(OC)c3OC)CC2)cc1 | -1 | -3 | 79* | 1 | -3 | 3
CN(CCOC(=O)/C=C/c1ccco1)Cc1ccccc1 | -2 | 2 | 68* | 0 | 62* | 9
COCCN(CC(=O)NCCC(C)C)C(=O)CCC(=O)Nc1ccccn1 | 3 | 10 | 0 | 0 | . | .
COc1cccc(CN2CCN(S(=O)(=O)Cc3ccccc3)CC2)c1 | 0 | 1 | 68* | 0 | 4 | 14
COc1ccc(-c2csc3ncnc(NCCCO)c23)cc1 | 1 | 28 | 8 | 0 | . | .
O=C(NC1C2CC3CC(C2)CC1C3)c1cccc(F)c1 (stereo unspecified) | 1 | -1 | -4 | 0 | . | .
COc1ccc(C(=O)Nc2nnc(S(=O)(=O)N3c4ccc(C)cc4CC3C)s2)cc1 (stereo unspecified) | 0 | -8 | -3 | 0 | . | .
